Rows were chosen to be rich in hits. Some 3.3% of all compounds tested hit in one or more screens of this group.
AmpC no deterg: AmpC beta-lactamase inhibition without detergent; AmpC nitrocefin hydrolysis, absorbance 480 nm, 0.0001% Triton; P00811; 330,000 compounds, 0.52% hits; Potency, µM (series often up to 57.1 µM), usual class: inhibitors; also: nearly all actives have a fitted effect of over 20% in size
Target sequence (P00811 whole entry, looked up): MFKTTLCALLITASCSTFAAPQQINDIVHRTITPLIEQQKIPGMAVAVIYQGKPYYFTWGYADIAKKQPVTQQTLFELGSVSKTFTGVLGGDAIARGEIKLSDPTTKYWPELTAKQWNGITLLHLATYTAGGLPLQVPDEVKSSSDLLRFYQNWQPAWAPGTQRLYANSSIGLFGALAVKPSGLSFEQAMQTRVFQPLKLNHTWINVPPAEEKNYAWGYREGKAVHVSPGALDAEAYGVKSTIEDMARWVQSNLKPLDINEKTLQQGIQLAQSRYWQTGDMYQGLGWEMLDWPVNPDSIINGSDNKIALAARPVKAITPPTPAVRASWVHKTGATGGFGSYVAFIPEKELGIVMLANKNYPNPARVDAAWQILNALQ
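AmpC (5.3 nM in the dispensed reagent) in 20 mM phosphate pH 7.0 with 0.01% (detergent screen) or 0.0001% Triton X-100 was preincubated with compounds for 15 min at room temperature. Nitrocefin was then added from an 800 uM solution, and hydrolysis was followed at 480 nm.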
AmpC detergent: inhibitors of E. coli AmpC beta-lactamase with detergent. 370,000 compounds, 0.041% hits. Potency, µM (highest dose often 114 µM), usual class: inhibitors. P00811. AmpC hydrolysis of nitrocefin, absorbance 480 nm, 0.01% Triton; also: nearly all actives have a fitted effect of over 25% in size
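AmpC (5.3 nM in the dispensed reagent) in 20 mM phosphate pH 7.0 with 0.01% (detergent screen) or 0.0001% Triton X-100 was preincubated with compounds for 15 min at room temperature. Nitrocefin was then added from an 800 uM solution, and hydrolysis was followed at 480 nm.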
Sm TGR inh: S. mansoni TGR enzyme inhibition | Q962Y6 | AID 485364 | Potency, µM (series often up to 114 µM), hits mostly inhibitors | purified TGR, DTNB reduction, TNB absorbance 405 nm | 360,000 compounds, 3% hits; also: nearly all actives have a fitted effect of over 60% in size
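First, TGR (20 nM dispensed) and NADPH were mixed with compound. Second, a 15 min room-temperature incubation followed. Third, further NADPH and then DTNB were added to start the reaction. Finally, TNB absorbance was monitored kinetically.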
Of the large screens only hits and unclear results are named; the others gave an inactive call. Calls follow the shape of the dose curve; as a rule, active = well fitted curve in the direction sought with a large enough effect; inconclusive = small, poorly fitted or top-dose-only effect, or another doubt; inactive = no such curve, though single readings can be large; an effect the other way counts as inactive or inconclusive.

CC(=O)Nc1nonc1-c1nnc(SCc2ccccc2C)n1C	none (no result: AmpC no deterg)
Cc1ccc(-c2noc(-c3ccc(NCC4CCCO4)c([N+](=O)[O-])c3)n2)cc1 (configuration not stated)	none (no result: AmpC no deterg)
COc1cc(OC)c(NC(=O)Nc2cccc(OCc3cc(=O)n4ccccc4n3)c2)cc1Cl	none (no result: AmpC no deterg)
CCCC(O)(c1ccc(Cl)cc1)C(CN1CCOCC1)c1ccccc1 (configuration not stated)	AmpC detergent inconclusive
CN(CCC#N)C(=O)COC(=O)c1ccccc1C(=O)c1ccc(Cl)c([N+](=O)[O-])c1	Sm TGR inh 13µM
COc1ccc(-c2noc(CCC(=O)O)n2)cc1	AmpC detergent inconclusive
Cc1ccc(C2CC(=O)Nc3cc4c(cc32)OCCO4)cc1Br (configuration not stated)	none (no result: AmpC no deterg)
O=C(CC(c1ccc(F)cc1)c1ccco1)N1CCOCC1 (configuration not stated)	AmpC detergent inconclusive
CCOC(=O)c1ccc(NC(=O)CCCc2nc(-c3ccccc3Cl)no2)cc1	none (no result: AmpC no deterg)
COc1ccc(CN(C)C(=O)CCl)cc1	Sm TGR inh 22.4µM
Cc1cc(C(=O)N/N=C/c2ccc(O)c(O)c2O)c(C)n1-c1ccccc1	Sm TGR inh 40µM
COc1ccc(OC)c(-c2csc(N(Cc3ccco3)C(=O)c3cccs3)n2)c1	none
Cc1ccc(-c2cc(C(=O)N3CCC(C)CC3)c3ccccc3n2)cc1	none
C=CCNC1=C(Cl)C(=O)N(c2cccc(Cl)c2Cl)C1=O	none
COc1ccc(CC(=O)Nc2ccc(C#N)c(Cl)c2)cc1S(=O)(=O)N1CCOCC1	Sm TGR inh 12.6µM
O=C1CSc2ccc(S(=O)(=O)CCC(=O)NC3CCCCC3)cc2N1	Sm TGR inh 22µM
Cc1ccn2c(c1)nc(=O)c1cc(S(=O)(=O)N3CCC(C)CC3)c(Cl)cc12	none (no result: AmpC no deterg)
C#CCOCCOCCOCCNc1nc(N2CCN(C(=O)[C@H](CCC(=O)O)n3cc(C(N)CC(C)C)nn3)CC2)nc(N2CCN(C(=O)[C@H](Cc3ccc(O)cc3)n3cc(C(N)[C@H](C)CC)nn3)CC2)n1 (some centres not stated)	Sm TGR inh 40µM
COC(=O)c1ccc(N)cc1O	none
CCOc1ccc(N(C)C(=O)CS(=O)(=O)c2cccc3nsnc23)cc1	none (no result: AmpC no deterg)
O=C(O)CCC(=O)c1ccc2c(c1)OCCO2	none
CCOc1ccc(NC(=O)Cn2cc(C(=O)c3ccc(OCC)cc3)c(=O)c3cc4c(cc32)OCCO4)cc1	none (no result: AmpC no deterg)
O=C(NNc1cc(Br)c(O)c(Br)c1)c1ccccc1	Sm TGR inh 18µM
Cc1ccc(CCNC(=O)CS(=O)Cc2nc(-c3cccs3)oc2C)cc1 (configuration not stated)	Sm TGR inh 8.9µM
Cc1ccc(C)c(NC(=O)Cn2cc(C(=O)C3CCCCC3)c3ccccc32)c1	none (no result: AmpC no deterg)
CC(=O)c1cccc(NC(=O)c2sc(-n3nc(C)c(Cc4ccc5c(c4)OCO5)c3C)nc2C)c1	none (no result: AmpC no deterg)
COc1ccccc1NC(=O)N(Cc1ccco1)C1CCN(C(C)=O)CC1	none (no result: AmpC no deterg)
COc1cc(C(=O)NNC(=O)/C=C/c2ccco2)cc(OC)c1OC	none (no result: AmpC detergent, Sm TGR inh)
CCOC(=O)CNC(=O)N1CCN(S(=O)(=O)c2ccc3c(ccn3C)c2)CC1	none (no result: AmpC no deterg)
O=C(Nc1ccc(F)cc1)C1C2CCC3C(CCC21)C3(Cl)Cl (configuration not stated)	AmpC no deterg 14µM
Cc1cc(C)cc(C(=O)N(Cc2nc(-c3ccc(Cl)cc3)no2)C(C)C)c1	none (no result: AmpC no deterg)
COc1cc(-c2nc(S(=O)(=O)c3ccc(C)cc3)c(N(C)C)o2)cc(OC)c1OC	Sm TGR inh 17.8µM
Cc1cccc(NC(=O)Cn2c(=O)n(CC3CCC(C(=O)NCCc4ccccc4)CC3)c(=O)c3ccccc32)c1 (configuration not stated)	none (no result: AmpC no deterg)
C#CCOCCOCCOCCNc1nc(N2CCN(C(=O)C([C@@H](C)CC)n3cc(C(N)CO)nn3)CC2)nc(N2CCN(C(=O)[C@H](CCC(=O)O)n3cc(C(N)[C@H](C)CC)nn3)CC2)n1 (some centres not stated)	none
COc1cc(-c2cc(OC)c3c(C)oc(C)c3c(=O)c2)ccc1OC(=O)c1ccccc1F	none (no result: AmpC no deterg)
O=C(CCn1c(=O)c2sccc2n(Cc2cc(=O)n3ccccc3n2)c1=O)NCc1ccco1	none
O=C(Nc1cc(Sc2ccccn2)cc([N+](=O)[O-])c1)c1cccc(Cl)c1	none
Clc1ccc(OCc2nc3ccccc3n2Cc2ccccc2)c(Cl)c1	none (no result: AmpC no deterg)
CC(C)CC(=O)NCC(c1ccc2c(c1)OCO2)N1CCN(c2ccccc2F)CC1 (configuration not stated)	none (no result: AmpC no deterg)
CN(C)c1ccc(NC(=O)CCSc2nc(-c3ccco3)cc(C(F)(F)F)n2)cc1	none (no result: AmpC no deterg)
COc1ccc(C2C(C(N)=O)=C(C)Nc3nc(CCCO)nn32)cc1 (configuration not stated)	none
Cc1ccc(OCC(=O)Nc2ccc3nc(SCC(N)=O)sc3c2)cc1	none (no result: AmpC no deterg)
CN(Cc1ccc(Cl)s1)C(=O)CCl	AmpC detergent inconclusive, Sm TGR inh 2.82µM
Cc1ccc(N2CC(C(=O)NCc3ccc(C)n3C)CC2=O)cc1 (configuration not stated)	Sm TGR inh 40µM
Cc1ccc(NC(=O)N2CCc3cc(S(=O)(=O)N4CCC(C)CC4)ccc32)cc1	none (no result: AmpC no deterg)
CC(C)NC1=C(Cl)C(=O)c2ccccc2C1=O	AmpC detergent inconclusive, Sm TGR inh 28µM
CCCc1c(C)[nH]c2ccc(C(=O)O)cc2c1=S	AmpC detergent 40µM, Sm TGR inh inconclusive
